The molecules below were run on Staphylococcus aureus Sa2 (MRSA, cystic fibrosis isolate) (assay: growth reduction vs untreated control (viable cell count); higher = stronger antibacterial activity; extreme values may be limits of the assay). Conditions: 0.1 mM; 24 h.
Experimental: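 Single-dose screen of the MedChem Express Drug Repurposing Library (0.1 mM, 1% DMSO) against planktonic MRSA S. aureus Sa2 (CF isolate) in TSB in 96-well plates, 37 °C aerobic, 24 h. Assays were run in triplicate and repeated twice.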

| SMILES | growth reduction |
| --- | --- |
| Cc1nc(C(=O)NCC(=O)O)c(O)c2ccc(Oc3ccccc3)cc12 [Roxadustat] | 98% |
| CC(C)(C(=O)NCC(F)(F)C(F)(F)F)C(=O)N[C@@H]1C(=O)Nc2ccccc2-c2ccccc21 | 90% |
| O=C(O)c1ccccc1Nc1cccc(C(F)(F)F)c1 [Flufenamic acid] | 98% |
| CC(=O)Oc1ccccc1C(=O)Nc1ncc([N+](=O)[O-])s1 [Nitazoxanide] | 100% |
| NC(=O)[C@@H]1CC[C@@H]2CN1C(=O)N2OS(=O)(=O)O [Avibactam (sodium)] | 97% |
| Cc1cccc(/C=N/Nc2cc(N3CCOCC3)nc(OCCc3ccccn3)n2)c1 [Apilimod (mesylate)] | 93% |
| CCN(CC)CCNC(=O)c1c(C)[nH]c(/C=C2\C(=O)Nc3ccc(-c4csc(-c5ccccc5)n4)cc32)c1C [Amcasertib] | 100% |
